# Values joined by “and” are separate entries in the source; they are usually repeats but may differ in a detail not shown here. Equal values may be shown once. Results filed as inconclusive are left out. A call without a number means that no potency is given here. Active and inactive are the calls of the source. Unless noted, the call rests on the fitted dose curve; in most records, active means well fitted curve in the direction sought with a large enough effect; inconclusive means small, poorly fitted or top-dose-only effect, or another doubt; inactive means no such curve, though single readings can be large; an effect the other way counts as inactive or inconclusive.
# Columns and labels:
# [1] = P-glycoprotein substrates identified in KB-8-5-11 adenocarcinoma cell line, qHTS therapeutic library screen (AID 1346987); further: nearly all actives have a fitted effect of over 65% in size; further: potency means the concentration at half of the fitted maximal effect
# How it was run: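 P-gp-mediated resistance screen: KB-8-5-11 cells treated 72 h with compounds in dose-response. CellTiter-Glo viability.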
# astro = assay: Drug repurposing screens with cells derived from glioblastoma tumor samples (AID 1345199); details: viability, ATP luminescence, 48 h; series mostly up to 45.9 µM; further: nearly all actives have a fitted effect of over 40% in size
# How it was run: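 Four patient lines of CD133+ GBM neurospheres were screened at several concentrations; hits were retested in those lines plus three slower-growing GBM lines, using 48-hour treatment and ATP-based viability.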
# [2] = P-glycoprotein substrates identified in KB-3-1 adenocarcinoma cell line, qHTS therapeutic library screen (AID 1346986); further: nearly all actives have a fitted effect of over 60% in size;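 further: potency means the concentration at half of the fitted maximal effect; potency is for cytotoxicity meaning loss of cell viability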
# How it was run: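 KB-3-1 parental cells and P-gp-overexpressing KB-8-5-11 (colchicine omitted during assay) plated at 500 cells/well, dosed in dose-response, incubated 72 h at 37 degree C. CellTiter-Glo luminescence read; KB-8-5-11 also tested with tariquidar.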
# [3] = Primary qHTS for inhibitors of nuclear receptor binding SET domain protein 2 (NSD2) in an RCH-ACV wild type WT cells (2C) (AID 1645877); further: nearly all actives have a fitted effect of over 70% in size; further: potency means the concentration at half of the fitted maximal effect
# [4] = biological target: Glutathione peroxidase 1 (Homo sapiens) (UniProt P07203); assay: Primary qHTS Assay for Inhibitors of Recombinant Selenoprotein Glutathione Peroxidase 1 (GPX1) (AID 1845191); further: nearly all actives have a fitted effect of over 65% in size
# Sequence of Glutathione peroxidase 1 (Homo sapiens) (P07203 whole entry, looked up): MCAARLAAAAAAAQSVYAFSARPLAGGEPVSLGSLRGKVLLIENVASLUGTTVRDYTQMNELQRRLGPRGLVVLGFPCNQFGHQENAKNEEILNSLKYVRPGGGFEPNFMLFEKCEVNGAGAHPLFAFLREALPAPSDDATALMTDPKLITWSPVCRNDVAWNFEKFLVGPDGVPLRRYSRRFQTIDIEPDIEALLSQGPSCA
# How it was run: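 Recombinant GPX1 (10 nM final) was preincubated with compound for 30 min at room temperature, then reacted with 1 mM GSH, 0.5 mM CHP, 0.5 mM NADPH and 100 nM glutathione reductase; NADPH fluorescence (340/450 nm) was read at 0 and 15 min.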
# [5] = qHTS drug screen for cell cycle checkpoint inhibitors in PARPi-resistant BRCA-mutant ovarian cancer cell lines. (AID 1963452; calls by dose curve); details: PEO1/OlaR viability, CellTiter-Glo luminescence, 96 h, stronger effect = lower value
# How it was run: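 PEO1, PEO4 and PEO1/OlaR ovarian cancer cells, 600 per well, exposed 96 h at 37C to a dilution series. Viability read by CellTiter-Glo luminescence, normalized to DMSO and empty wells; activity summarized as Z-AUC.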
# [6] = AP1 Signaling Pathway (AID 357; active means well fitted curve in either direction with a large enough effect, not every such curve was filed as active)
# How it was run: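 AP-1-bla ME-180 cells with beta-lactamase reporter under AP-1 response element, stimulated with EC50 EGF; compounds titrated, 5 hours at 37 degrees Celsius. CCF4 read at 460/530 nm ratio; positive and negative modulators judged by AC50.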
# [7] = biological target: Cytochrome P450 1A2 (Homo sapiens) (UniProt P05177); assay: p450-cyp1a2 (AID 410; calls by dose curve)
# Sequence of Cytochrome P450 1A2 (Homo sapiens) (P05177 whole entry, looked up): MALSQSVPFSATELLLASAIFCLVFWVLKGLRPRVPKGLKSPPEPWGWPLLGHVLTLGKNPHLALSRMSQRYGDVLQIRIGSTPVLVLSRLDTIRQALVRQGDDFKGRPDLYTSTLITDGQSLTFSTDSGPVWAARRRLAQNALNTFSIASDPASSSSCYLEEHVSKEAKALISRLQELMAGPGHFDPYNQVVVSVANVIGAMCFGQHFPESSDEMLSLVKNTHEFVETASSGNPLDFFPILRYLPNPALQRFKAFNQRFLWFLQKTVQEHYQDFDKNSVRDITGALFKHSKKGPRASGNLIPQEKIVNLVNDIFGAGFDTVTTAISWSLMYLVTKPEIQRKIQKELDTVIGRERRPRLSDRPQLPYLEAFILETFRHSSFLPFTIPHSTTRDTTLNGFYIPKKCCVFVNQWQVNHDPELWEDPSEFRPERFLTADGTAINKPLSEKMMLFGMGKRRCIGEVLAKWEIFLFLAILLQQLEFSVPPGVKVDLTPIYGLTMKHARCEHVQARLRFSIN
# How it was run: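 Inhibition was calculated relative to 57 uM furafylline (full inhibition). The reaction used human CYP1A2 at 20nM with Luciferin-ME at its Km, 100uM, driven by an NADPH-regenerating system for 60 min at room temperature.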
# [8] = NFAT Signaling Pathway (AID 444; active means well fitted curve in either direction with a large enough effect, not every such curve was filed as active;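 further: carbachol stimulus at about its EC50 of 1 µM final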); details: Jurkat NFAT-bla M1, carbachol, beta-lactamase ratio, 5 h; at 17.2 µM (top of the series)
# How it was run: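 Jurkat cells carrying an NFAT-driven β-lactamase reporter and co-transfected muscarinic M1 receptor were treated with compound plus carbachol (1 uM final, an EC50 level) for 5 h at 37 °C. CCF4 loading followed for 1 h at RT; 460/530 nm ratio gave %activity.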
# [9] = Stat Signaling Pathway (AID 446; active means well fitted curve in either direction with a large enough effect, not every such curve was filed as active;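 further: ME-180 cervical cancer cells given 40 pM IL-6 alongside compound; SIE-controlled beta-lactamase reporter measured as 460/530 nm FRET emission ratio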)
# How it was run: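 Reporter line: ME-180 cervical carcinoma, SIE-beta-lactamase. Treatment: compound with 40 pM IL-6, 5 hrs, 37 C, in low-serum OPTI-MEM with 10 mM HEPES pH 7.3. Detection: 460/530 nm fluorescence.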
# [10] = biological target: Glucocorticoid receptor (Homo sapiens) (UniProt P04150); assay: GR-GFP Redistribution (AID 450;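 active means compounds whose dose series gives a full or clear partial fitted curve of increased nuclear translocation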; further: potency means the concentration at half of the fitted maximal effect); details: U2OS GR-GFP nuclear translocation, laser cytometry, 2 h
# Sequence of Glucocorticoid receptor (Homo sapiens) (P04150 whole entry, looked up, the tested form may be a part): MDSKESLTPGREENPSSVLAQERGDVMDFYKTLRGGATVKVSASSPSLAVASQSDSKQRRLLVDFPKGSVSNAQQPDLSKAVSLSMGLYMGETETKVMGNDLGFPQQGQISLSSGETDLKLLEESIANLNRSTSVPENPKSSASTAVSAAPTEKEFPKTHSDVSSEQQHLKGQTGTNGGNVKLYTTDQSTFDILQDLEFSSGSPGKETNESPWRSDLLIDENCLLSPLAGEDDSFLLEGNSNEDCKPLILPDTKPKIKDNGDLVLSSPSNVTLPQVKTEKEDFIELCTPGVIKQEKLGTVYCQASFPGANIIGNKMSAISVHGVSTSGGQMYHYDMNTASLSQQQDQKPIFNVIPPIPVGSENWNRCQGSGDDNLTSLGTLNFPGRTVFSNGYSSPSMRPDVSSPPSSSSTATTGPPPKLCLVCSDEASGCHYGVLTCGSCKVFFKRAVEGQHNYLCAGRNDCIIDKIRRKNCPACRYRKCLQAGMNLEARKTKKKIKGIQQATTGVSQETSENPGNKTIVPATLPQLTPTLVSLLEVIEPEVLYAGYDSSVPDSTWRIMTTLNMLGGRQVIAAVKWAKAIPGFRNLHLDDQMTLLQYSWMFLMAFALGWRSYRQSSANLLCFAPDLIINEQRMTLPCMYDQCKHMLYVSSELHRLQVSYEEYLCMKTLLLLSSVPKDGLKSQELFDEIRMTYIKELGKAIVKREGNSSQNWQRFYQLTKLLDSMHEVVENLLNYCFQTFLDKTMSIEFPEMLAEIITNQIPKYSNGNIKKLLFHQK
# [11] = biological target: Glucocorticoid receptor (Homo sapiens) (UniProt P04150); assay: GR-EFC Redistribution (AID 451; calls by dose curve; further: potency means the concentration at half of the fitted maximal effect); details: CHO-K1 GR-EFC translocation, beta-gal luminescence, 2 h
# How it was run: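 CHO-K1 cells stably expressing nuclear-localized β-gal enzyme acceptor and GR fused C-terminally to the enzyme donor fragment; ligand-driven nuclear translocation restores β-gal by complementation. Compounds titrated up to 46 uM final, 2 h at 37 °C; luminescence read.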
# [12] = biological target: Mitogen-activated protein kinase 10 (Mus musculus) (UniProt Q61831); assay: JNK3 AlphaScreen Assay (AID 530; active means well fitted curve in either direction with a large enough effect, not every such curve was filed as active;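 further: kinase came from lysate of stimulated human HepG2 cells; signal reports phosphorylation of biotinylated GST-cJun 1-79 at Ser73 with 10 µM ATP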)
# How it was run: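 JNK3 came from HepG2 lysates pre-activated with IL-1beta and TNF-alpha and phosphorylated biotinylated GST-cJun (1-79) at 10 uM ATP, pH 7.6, room temperature. Compounds were titrated. AlphaScreen signal used anti-phospho-cJun (Ser73) antibody.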
# [13] = biological target: 3',5'-cyclic-AMP phosphodiesterase 4B (Homo sapiens) (UniProt Q07343); assay: qHTS Assay for Inhibitors of PDE-IV (AID 607; active means well fitted activation curve with a large enough effect in the main read-out, with a control signal flat, not every such curve was filed as active)
# Sequence of 3',5'-cyclic-AMP phosphodiesterase 4B (Homo sapiens) (Q07343 whole entry, looked up): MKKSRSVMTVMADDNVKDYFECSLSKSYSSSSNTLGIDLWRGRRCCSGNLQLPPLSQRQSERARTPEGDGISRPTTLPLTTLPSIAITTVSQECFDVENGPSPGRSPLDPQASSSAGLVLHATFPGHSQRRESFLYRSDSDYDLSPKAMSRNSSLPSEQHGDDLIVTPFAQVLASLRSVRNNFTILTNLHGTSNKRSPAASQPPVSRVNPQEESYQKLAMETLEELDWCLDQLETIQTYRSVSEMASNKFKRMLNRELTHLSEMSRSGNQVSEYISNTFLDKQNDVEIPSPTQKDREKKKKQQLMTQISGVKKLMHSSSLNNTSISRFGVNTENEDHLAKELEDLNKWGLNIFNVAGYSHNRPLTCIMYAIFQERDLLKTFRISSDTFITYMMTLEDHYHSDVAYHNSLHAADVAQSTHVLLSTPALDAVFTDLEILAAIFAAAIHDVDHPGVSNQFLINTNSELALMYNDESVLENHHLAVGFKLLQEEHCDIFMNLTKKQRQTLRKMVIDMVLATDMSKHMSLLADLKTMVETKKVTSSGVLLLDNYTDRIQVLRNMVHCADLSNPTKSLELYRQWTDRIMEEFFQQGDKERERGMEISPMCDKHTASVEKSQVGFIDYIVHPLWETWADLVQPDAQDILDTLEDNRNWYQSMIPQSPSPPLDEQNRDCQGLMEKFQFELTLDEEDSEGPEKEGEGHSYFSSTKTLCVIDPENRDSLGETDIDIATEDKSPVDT
# How it was run: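 Cell-based read-out of cAMP via a modified cyclic nucleotide-gated channel and membrane potential dye (535/590 nm) in HEK293 cells expressing PDE4 endogenously. Compounds tested up to 22.9 uM final; 100 uM RO 20-1724 reference.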
# [14] = biological target: Cytochrome P450 2C9 (Homo sapiens) (UniProt P11712); assay: qHTS Assay for Inhibitors and Substrates of Cytochrome P450 2C9 (AID 883); further: nearly all actives have a fitted effect of over 60% in size
# Sequence of Cytochrome P450 2C9 (Homo sapiens) (P11712 whole entry, looked up): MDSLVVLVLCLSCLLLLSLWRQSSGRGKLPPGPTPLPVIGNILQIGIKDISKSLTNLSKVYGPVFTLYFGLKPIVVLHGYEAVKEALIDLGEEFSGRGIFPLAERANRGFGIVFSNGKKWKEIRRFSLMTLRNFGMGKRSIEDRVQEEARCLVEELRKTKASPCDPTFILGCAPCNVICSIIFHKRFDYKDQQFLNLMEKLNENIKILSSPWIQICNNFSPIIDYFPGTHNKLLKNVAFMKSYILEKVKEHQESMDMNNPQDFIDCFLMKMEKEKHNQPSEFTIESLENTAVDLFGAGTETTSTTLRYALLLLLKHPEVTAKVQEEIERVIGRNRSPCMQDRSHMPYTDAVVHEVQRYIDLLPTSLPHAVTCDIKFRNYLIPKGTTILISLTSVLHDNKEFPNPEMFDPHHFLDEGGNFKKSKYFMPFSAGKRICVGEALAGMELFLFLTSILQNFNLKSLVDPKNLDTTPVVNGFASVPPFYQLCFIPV
# How it was run: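 Human CYP2C9 (10nM) hydroxylated Luciferin-H (100uM, at its KM) to luciferin in 25mM KPO4. Compound was preincubated 10 min at 37C, then NADPH regeneration started a 60 min reaction at 37C. Luminescence was read after detection reagent, normalized to 57uM sulphaphenazole.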
# [15] = biological target: Cytochrome P450 2D6 (Homo sapiens) (UniProt P10635); assay: qHTS Assay for Inhibitors and Substrates of Cytochrome P450 2D6 (AID 891);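 further: luciferin methyl ether substrate demethylated by CYP2D6 with NADPH regeneration; nearly all actives have a fitted effect of over 60% in size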
# Sequence of Cytochrome P450 2D6 (Homo sapiens) (P10635 whole entry, looked up): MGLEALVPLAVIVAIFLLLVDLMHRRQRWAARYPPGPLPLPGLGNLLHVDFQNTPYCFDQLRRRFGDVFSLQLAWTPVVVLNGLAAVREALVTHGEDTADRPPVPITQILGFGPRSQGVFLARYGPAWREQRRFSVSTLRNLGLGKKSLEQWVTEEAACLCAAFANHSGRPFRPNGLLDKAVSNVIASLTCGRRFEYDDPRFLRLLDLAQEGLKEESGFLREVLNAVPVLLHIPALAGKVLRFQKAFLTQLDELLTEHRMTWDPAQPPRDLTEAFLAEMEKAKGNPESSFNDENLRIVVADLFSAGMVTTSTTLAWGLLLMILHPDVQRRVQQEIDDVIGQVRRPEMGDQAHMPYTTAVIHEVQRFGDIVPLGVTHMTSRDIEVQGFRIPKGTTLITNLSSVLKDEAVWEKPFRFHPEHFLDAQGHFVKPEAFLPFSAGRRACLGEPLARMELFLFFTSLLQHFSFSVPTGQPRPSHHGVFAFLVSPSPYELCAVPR
# How it was run: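 Human CYP2D6 (5 nM) with 30 uM Luciferin-ME EGE (at Km) in 100 mM KPO4, compound preincubated 10 min, then NADPH regeneration system for 60 min at room temperature. Luciferin read by luminescence; normalized to 1.43 uM quinidine.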
# [16] = biological target: Cytochrome P450 2C19 (Homo sapiens) (UniProt P33261); assay: qHTS Assay for Inhibitors and Substrates of Cytochrome P450 2C19 (AID 899); further: nearly all actives have a fitted effect of over 60% in size
# Sequence of Cytochrome P450 2C19 (Homo sapiens) (P33261 whole entry, looked up): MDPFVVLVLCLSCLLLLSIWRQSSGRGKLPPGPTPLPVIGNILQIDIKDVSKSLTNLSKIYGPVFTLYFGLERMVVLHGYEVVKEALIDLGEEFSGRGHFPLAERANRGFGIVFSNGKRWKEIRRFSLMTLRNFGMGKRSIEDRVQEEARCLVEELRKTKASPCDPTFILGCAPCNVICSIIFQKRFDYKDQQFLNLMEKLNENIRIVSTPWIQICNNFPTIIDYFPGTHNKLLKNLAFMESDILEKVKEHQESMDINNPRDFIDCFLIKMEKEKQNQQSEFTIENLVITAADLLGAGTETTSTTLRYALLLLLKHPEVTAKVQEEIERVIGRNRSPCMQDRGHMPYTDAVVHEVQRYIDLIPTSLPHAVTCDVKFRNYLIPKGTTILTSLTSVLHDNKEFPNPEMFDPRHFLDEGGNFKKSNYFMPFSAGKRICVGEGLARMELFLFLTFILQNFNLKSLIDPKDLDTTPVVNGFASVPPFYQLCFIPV
# How it was run: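 Human CYP2C19 (5nM) with Luciferin-H EGE at 10uM (its KM) in 50mM KPO4 was preincubated with compound for 10 min at 37C. NADPH regeneration started a 60 min 37C reaction. Luciferin was read by luminescence, normalized to 57uM ketoconazole.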
# [17] = qHTS Assay for Lipid Storage Modulators (AID 1519; calls by dose curve); details: Drosophila S3 cells, BODIPY lipid droplet/cell ratio, laser cytometry, cells loaded with oleic acid
# How it was run: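 Cells seeded at 5,000 per well were treated with compounds over a concentration series and loaded with oleic acid (400 uM, as added). Lipid droplet fluorescence (488 nm excitation, 500-530 nm channel) was read by laser-scanning cytometry and normalized to 20 uM Triacsin C.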
# [18] = biological target: Ubiquitin carboxyl-terminal hydrolase 1 (Homo sapiens) (UniProt O94782); assay: Inhibitors of USP1/UAF1: Pilot qHTS (AID 504865);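 further: rhodamine fluorescence freed from ubiquitin-rhodamine substrate followed over time; top concentration of the series differs between compounds; nearly all actives have a fitted effect of over 35% in size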
# Sequence of Ubiquitin carboxyl-terminal hydrolase 1 (Homo sapiens) (O94782 whole entry, looked up): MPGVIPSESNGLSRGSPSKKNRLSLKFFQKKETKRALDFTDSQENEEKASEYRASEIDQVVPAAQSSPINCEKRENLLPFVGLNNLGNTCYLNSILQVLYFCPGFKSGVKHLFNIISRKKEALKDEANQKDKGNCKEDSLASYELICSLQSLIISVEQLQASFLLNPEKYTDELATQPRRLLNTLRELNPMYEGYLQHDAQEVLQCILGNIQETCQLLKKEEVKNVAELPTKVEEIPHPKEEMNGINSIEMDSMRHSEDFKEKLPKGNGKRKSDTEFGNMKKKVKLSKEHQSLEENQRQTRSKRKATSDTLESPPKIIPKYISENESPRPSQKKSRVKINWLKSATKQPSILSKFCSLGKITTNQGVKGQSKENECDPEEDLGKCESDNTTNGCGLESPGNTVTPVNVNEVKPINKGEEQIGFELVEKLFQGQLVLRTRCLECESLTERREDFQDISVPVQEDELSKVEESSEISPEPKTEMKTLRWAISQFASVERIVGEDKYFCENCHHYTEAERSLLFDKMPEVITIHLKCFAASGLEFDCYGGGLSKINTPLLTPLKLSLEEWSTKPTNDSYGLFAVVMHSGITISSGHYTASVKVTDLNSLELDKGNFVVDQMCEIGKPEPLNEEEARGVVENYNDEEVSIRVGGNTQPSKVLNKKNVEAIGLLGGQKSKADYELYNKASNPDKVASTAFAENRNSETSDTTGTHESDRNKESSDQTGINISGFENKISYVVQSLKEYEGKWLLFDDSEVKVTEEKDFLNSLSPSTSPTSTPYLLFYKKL
# How it was run: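 USP1/UAF1 complex at 1 nM preincubated 15 min at room temperature with compound, then Ub-Rho substrate added at 150 nM final. Fluorescence (480/540 nm) read kinetically in 50 mM HEPES pH 7.8, 0.5 mM EDTA, 1 mM TCEP, 0.1 mg/ml BSA, 0.01% Tween-20.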
# [19] = biological target: DNA dC->dU-editing enzyme APOBEC-3G (Homo sapiens) (UniProt Q9HC16); assay: qHTS for inhibitors of Vif-A3G interactions: Validation (AID 588379)
# Sequence of DNA dC->dU-editing enzyme APOBEC-3G (Homo sapiens) (Q9HC16 whole entry, looked up): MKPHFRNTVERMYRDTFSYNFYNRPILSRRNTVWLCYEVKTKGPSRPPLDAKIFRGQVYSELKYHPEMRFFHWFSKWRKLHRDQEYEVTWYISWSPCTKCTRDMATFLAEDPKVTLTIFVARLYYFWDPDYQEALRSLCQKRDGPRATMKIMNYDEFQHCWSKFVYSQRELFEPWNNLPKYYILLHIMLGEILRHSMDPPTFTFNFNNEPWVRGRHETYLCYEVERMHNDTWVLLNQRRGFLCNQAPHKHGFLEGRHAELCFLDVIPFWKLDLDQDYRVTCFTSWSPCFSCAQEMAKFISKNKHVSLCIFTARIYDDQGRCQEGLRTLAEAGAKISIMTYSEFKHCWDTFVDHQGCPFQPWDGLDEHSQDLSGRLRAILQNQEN
# How it was run: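 HeLa cells stably expressing Vif and A3G-eYFP, 700 cells/well, incubated overnight at 37 deg C, then exposed to compound overnight at 37 deg C. Inhibition of Vif-mediated degradation read as increased yellow fluorescence (Ex 488/Em 500-530) by laser-scanning cytometry.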
# [20] = Primary qHTS for inhibitors of nuclear receptor binding SET domain protein 2 (NSD2) in an isogenic RCH-ACV NSD2 p.E1099K mutant (9B) (AID 1645876); further: nearly all actives have a fitted effect of over 70% in size
smiles,measurement,setting,value
CN[C@@]1(c2ccccc2Cl)CCCCC1=O,Potency,[1],inactive
same,Potency,astro,inactive
COc1cc2c(cc1F)C(c1ccccc1Cl)=Nc1c(n[nH]c1C)N2,Potency,[2],2.06 µM (active)
same,Potency,[1],1.3 µM (active)
same,Potency,[3],1.03 µM (active)
same,Potency,[4],inactive
same,Z-AUC,[5],-0.71 (inactive)
same,Z-AUC,[5]; measured here: PEO1 parental Z-AUC,-0.883
same,Z-AUC,[5]; measured here: PEO4 Z-AUC,-0.718
COc1ccn(C)c(=O)c1C#N,outcome,[6],inactive
same,Potency,[7],inactive
same,"activity change, negative = inhibition",[8],6.67% (inactive)
same,outcome,[9],inactive
same,Potency,[10],> 20.6 µM (inactive) and > 46 µM (inactive)
same,Potency,[11],> 20.6 µM (inactive) and > 46 µM (inactive)
same,outcome,[12],inactive
same,Potency,[13],inactive
same,Potency,[14],inactive
same,Potency,[15],inactive
same,Potency,[16],inactive
same,"activity change, negative = inhibition",[17]; at 25.7 µM (top of the series),-0.52% (inactive)
same,"activity change, negative = inhibition",[17]; at 57.5 µM (top of the series),1.07% (inactive)
same,max response,[17]; measured here: cell count channel max response,4.19% and -22.1%
same,max response,[17]; measured here: lipid channel max response,5.59% and -19.6%
same,Potency,[18],inactive
same,Potency,[19],inactive
same,Potency,[2],inactive
same,Potency,[1],inactive
same,Potency,[20],inactive
same,Potency,[3],inactive

# From PubChem BioAssay (NCATS)
